# The source made the active and inactive calls. Rule for the calls: active = hit-call score of the fitted dose curve at least 0.9, where 1 is the maximum; inactive = score below 0.9.
# Tests used:
# Settings in all cases: mRNA level, 48 h; actives raise or lower the signal
# [1] = read-out: Alkaline Phosphatase, Placental (ALPP) gene, ALPP (gene 250); experiment: LTEA_HepaRG_ALPP: Life Technologies and Expression Analysis (LTEA) Assay for Alkaline Phosphatase, Placental (ALPP) gene using HepaRG (AID 2283468)
# Outline: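 ALPP transcript level, measured by qRT-PCR and normalized to three housekeeping genes (ACTB, GAPDH, POLR2A), after 48 h dosing of differentiated HepaRG in serum-free induction medium. Top concentration 100 uM with half-log dilutions (8 points, 0.5% DMSO, duplicates); bidirectional fitting relative to DMSO.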
# [2] = read-out: Bcl-2 (BAD) gene, BAD (gene 572); experiment: LTEA_HepaRG_BAD: Life Technologies and Expression Analysis (LTEA) Assay for Bcl-2 (BAD) gene using HepaRG (AID 2283469)
# Outline: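 Differentiated human HepaRG cells in serum-free induction medium were exposed in duplicate for 48 h to eight concentrations (top 100 uM, half-log steps, 0.5% DMSO). BAD mRNA was quantified by qRT-PCR normalised to ACTB, GAPDH and POLR2A, with bidirectional fitting versus DMSO.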
# [3] = read-out: Bcl-2 (BAX) gene, BAX (gene 581); experiment: LTEA_HepaRG_BAX: Life Technologies and Expression Analysis (LTEA) Assay for Bcl-2 (BAX) gene using HepaRG (AID 2283470)
# Outline: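 Differentiated human HepaRG cells, plated 48 h then switched to serum-free induction medium, were exposed 48 h to 8 half-log concentrations up to 100 uM in 0.5% DMSO; BAX mRNA measured by qRT-PCR, normalized to ACTB, GAPDH, POLR2A.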
# [4] = read-out: adenosine kinase (ADK) gene, ADK (gene 132); experiment: LTEA_HepaRG_ADK: Life Technologies and Expression Analysis (LTEA) Assay for adenosine kinase (ADK) gene using HepaRG (AID 2283471)
# Outline: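 Read-out is ADK transcript level measured by qRT-PCR and normalised to three housekeeping genes. Cells are human HepaRG, dosed for 48 h at up to 100 uM in 0.5% DMSO. Gain or loss of signal is fitted against DMSO controls.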
# [5] = read-out: Alpha-fetoprotein (AFP) gene, AFP (gene 174); experiment: LTEA_HepaRG_AFP: Life Technologies and Expression Analysis (LTEA) Assay for Alpha-fetoprotein (AFP) gene using HepaRG (AID 2283472)
# Outline: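 Human HepaRG cells plated 48 h, then switched to serum-free induction medium and exposed in duplicate for 48 h to 8-point half-log series from 100 uM in 0.5% DMSO. AFP mRNA by qRT-PCR, normalized to ACTB, GAPDH, POLR2A; bidirectional fit versus DMSO.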
# BCL2L11 (gene 10018) = experiment: LTEA_HepaRG_BCL2L11: Life Technologies and Expression Analysis (LTEA) Assay for Bcl-2 (BCL2L11) gene using HepaRG (AID 2283473)
# Outline: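 BCL2L11 transcript levels are measured by Fluidigm qRT-PCR, normalized to three housekeeping genes. HepaRG cultures were plated 48 h, then treated 48 h with test chemical (top 100 uM, half-log, 0.5% DMSO vehicle); curves were fitted bidirectionally against DMSO.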
# [6] = read-out: Apolipoprotein A-V (APOA5) gene, APOA5 (gene 116519); experiment: LTEA_HepaRG_APOA5: Life Technologies and Expression Analysis (LTEA) Assay for Apolipoprotein A-V (APOA5) gene using HepaRG (AID 2283474)
# Outline: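 APOA5 transcript levels were quantified by qRT-PCR, normalized to three housekeeping genes, after 48 h chemical treatment of HepaRG cells (8 points, 100 uM maximum, half-log steps, 0.5% DMSO). Curves fitted in both directions against vehicle.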
# [7] = read-out: Apoptosis regulator Bcl-2 (Homo sapiens) (UniProt P10415); experiment: LTEA_HepaRG_BCL2: Life Technologies and Expression Analysis (LTEA) Assay for Bcl-2 gene using HepaRG (AID 2283475)
# Outline: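 Differentiated HepaRG cells in serum-free induction medium were exposed for 48 h to eight half-log concentrations up to 100 uM in 0.5% DMSO, in duplicate. BCL2 mRNA was quantified by TaqMan qRT-PCR normalised to ACTB, GAPDH and POLR2A, with bidirectional fitting versus DMSO.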
# [8] = read-out: Bcl-2 (BID) gene, BID (gene 637); experiment: LTEA_HepaRG_BID: Life Technologies and Expression Analysis (LTEA) Assay for Bcl-2 (BID) gene using HepaRG (AID 2283476)
# Outline: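 Differentiated HepaRG cells in serum-free induction medium were exposed in duplicate for 48 h to eight half-log concentrations up to 100 uM in 0.5% DMSO. BID mRNA was quantified by qRT-PCR, normalized to ACTB, GAPDH and POLR2A.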
# Caspase-3 (Homo sapiens) = Caspase-3 (Homo sapiens) (UniProt P42574); experiment: LTEA_HepaRG_CASP3: Life Technologies and Expression Analysis (LTEA) Assay for cysteine-aspartic acid protease (CASP3) using HepaRG (AID 2283477)
# Outline: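 Expression of CASP3 was quantified by TaqMan qRT-PCR against three housekeeping genes (ACTB, GAPDH, POLR2A), bidirectionally versus 0.5% DMSO. HepaRG cultures received compounds in duplicate, top 100 uM with half-log steps, for 48 h in serum-free induction medium.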
# Apoptosis regulator Bcl-2 (Homo sapiens), sequence (P10415 whole entry, looked up): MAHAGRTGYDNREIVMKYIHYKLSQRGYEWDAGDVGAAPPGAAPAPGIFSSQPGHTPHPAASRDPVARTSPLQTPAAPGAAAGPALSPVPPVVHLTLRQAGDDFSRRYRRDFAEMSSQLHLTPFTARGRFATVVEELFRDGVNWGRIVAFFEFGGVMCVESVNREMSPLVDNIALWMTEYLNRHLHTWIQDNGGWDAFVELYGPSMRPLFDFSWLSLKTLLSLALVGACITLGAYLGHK
# Caspase-3 (Homo sapiens), sequence (P42574 whole entry, looked up): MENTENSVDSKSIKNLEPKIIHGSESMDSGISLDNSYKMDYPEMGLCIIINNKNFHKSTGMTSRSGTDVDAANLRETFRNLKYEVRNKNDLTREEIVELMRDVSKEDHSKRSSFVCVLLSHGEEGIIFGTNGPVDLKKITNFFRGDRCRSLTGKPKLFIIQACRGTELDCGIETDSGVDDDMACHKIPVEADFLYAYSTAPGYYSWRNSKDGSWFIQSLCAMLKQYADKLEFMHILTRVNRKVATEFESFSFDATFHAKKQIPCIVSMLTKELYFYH
Compound,outcome [1],outcome [2],outcome [3],outcome [4],outcome [5],outcome (BCL2L11 (gene 10018)),outcome [6],outcome [7],outcome [8],outcome (Caspase-3 (Homo sapiens)),AC50 [1],AC50 [6],AC50 [7],AC50 [4],AC50 [5],AC50 (BCL2L11 (gene 10018)),AC50 (Caspase-3 (Homo sapiens)),AC50 [8],AC50 [3]
CN1CCC[C@H]1c1cccnc1,inactive,inactive,inactive,inactive,inactive,inactive,inactive,inactive,inactive,inactive,,,,,,,,,
CCc1ccc(CCOc2ccc(CC3SC(=O)NC3=O)cc2)nc1 (stereo not drawn),,inactive,inactive,inactive,,inactive,,,inactive,inactive,38.2 µM (active),84.6 µM (active),72.6 µM (active),,,,,,
CC(C)(C)CC(C)(C)c1ccc(O)c(-n2nc3ccccc3n2)c1,inactive,inactive,inactive,inactive,inactive,inactive,inactive,inactive,inactive,inactive,,,,,,,,,
CCN(CC)CCNc1ccc(CNC=O)c2sc3ccc(OC)cc3c(=O)c12,inactive,inactive,inactive,,,,,inactive,inactive,,,12.4 µM (active),,76.7 µM (active),11.5 µM (active),21.9 µM (active),72.7 µM (active),,
OC1CCCCC1,inactive,inactive,inactive,inactive,inactive,inactive,inactive,inactive,inactive,inactive,,,,,,,,,
O=[N+]([O-])c1ccc(O)cc1,inactive,inactive,inactive,inactive,inactive,inactive,inactive,inactive,inactive,inactive,,,,,,,,,
CC(O)CO (stereo not drawn),inactive,inactive,inactive,inactive,inactive,inactive,inactive,inactive,inactive,inactive,,,,,,,,,
OCCC(F)(F)C(F)(F)C(F)(F)C(F)(F)C(F)(F)C(F)(F)F,inactive,inactive,inactive,inactive,inactive,inactive,inactive,inactive,inactive,inactive,,,,,,,,,
Cc1oc(-c2ccccc2)nc1CCOc1ccc(C[C@H](Nc2ccccc2C(=O)c2ccccc2)C(=O)O)cc1,,inactive,inactive,,inactive,,inactive,inactive,,,26.1 µM (active),,,30.5 µM (active),,84.6 µM (active),32.7 µM (active),75.6 µM (active),
COCC(C)OCC(C)O (stereo not drawn),inactive,inactive,inactive,inactive,inactive,inactive,inactive,inactive,inactive,inactive,,,,,,,,,
Cc1cc(C)c(O)c(C)c1,inactive,inactive,inactive,inactive,inactive,inactive,inactive,inactive,inactive,inactive,,,,,,,,,
CCC(C)(C)C1CCC(O)CC1 (stereo not drawn),inactive,inactive,inactive,inactive,inactive,inactive,inactive,inactive,inactive,inactive,,,,,,,,,
CC1=C(/C=C/C(C)=C/C=C/C(C)=C/C(=O)O)C(C)(C)CCC1,inactive,inactive,,inactive,,inactive,inactive,inactive,inactive,inactive,,,,,35.9 µM (active),,,,20.4 µM (active)
CCCCCCCCCCCCc1ccccc1S(=O)(=O)O,,inactive,,inactive,,inactive,,,inactive,inactive,91.6 µM (active),80.3 µM (active),50 µM (active),,80 µM (active),,,,50 µM (active)
O=C(O)c1ccccc1C(c1ccc(O)cc1)c1ccc(O)cc1,inactive,inactive,inactive,inactive,inactive,inactive,inactive,inactive,inactive,inactive,,,,,,,,,
CCCCCCCCCCCCN1CCCC1=O,inactive,inactive,inactive,inactive,inactive,inactive,inactive,inactive,inactive,inactive,,,,,,,,,

Compound,outcome [1],outcome [2],outcome [3],outcome [4],outcome [5],outcome (BCL2L11 (gene 10018)),outcome [6],outcome [7],outcome [8],outcome (Caspase-3 (Homo sapiens)),AC50 [1],AC50 [6],AC50 [7],AC50 [4],AC50 [5],AC50 (BCL2L11 (gene 10018)),AC50 (Caspase-3 (Homo sapiens)),AC50 [8],AC50 [3]
CC[C@H](c1ccc(O)cc1)[C@@H](CC)c1ccc(O)cc1,,inactive,inactive,,inactive,,inactive,inactive,inactive,,83.6 µM (active),,,77.1 µM (active),,77.7 µM (active),78.4 µM (active),,
NC(=O)N(O)[C@@H]1C=C[C@H](Oc2cccc(Oc3ccc(F)cc3)c2)C1,,inactive,,inactive,,,,,inactive,inactive,3.76 µM (active),37.7 µM (active),73.9 µM (active),,20.2 µM (active),12.3 µM (active),,,64.5 µM (active)
C=C(C)C(=O)OCCC(F)(F)C(F)(F)C(F)(F)C(F)(F)C(F)(F)C(F)(F)F,inactive,inactive,inactive,inactive,inactive,inactive,inactive,inactive,inactive,inactive,,,,,,,,,
CCC(=C(c1ccc(O)cc1)c1ccc(OCCN(C)C)cc1)c1ccccc1,inactive,inactive,inactive,,inactive,,inactive,inactive,inactive,,,,,75.2 µM (active),,82.9 µM (active),89.8 µM (active),,
CCCCC(CC)COC(=O)CCCCC(=O)OCc1ccccc1 (stereo not drawn),inactive,,inactive,inactive,inactive,inactive,inactive,inactive,inactive,inactive,,,,,,,,,
Oc1cc2ccccc2c2ccccc12,inactive,inactive,inactive,inactive,inactive,inactive,inactive,inactive,inactive,inactive,,,,,,,,,
CC(C)(C)c1cccc(C(C)(C)C)c1O,inactive,inactive,inactive,inactive,inactive,inactive,inactive,inactive,inactive,inactive,,,,,,,,,
Nc1cccc2c(N)cccc12,inactive,inactive,inactive,inactive,inactive,inactive,inactive,inactive,inactive,inactive,,,,,,,,,
CC(=O)NC1(c2cccc(F)c2)CCN(CC[C@@]2(c3ccc(Cl)c(Cl)c3)CN(c3ccccc3)C(=O)CO2)CC1,,inactive,inactive,inactive,,,inactive,inactive,inactive,inactive,19.6 µM (active),,,,13.1 µM (active),59.6 µM (active),,,
c1ccc2cc3c(ccc4ccccc43)cc2c1,inactive,inactive,inactive,inactive,,,,inactive,inactive,inactive,,15.9 µM (active),,,25.9 µM (active),7.02 µM (active),,,
N#C[C@@H]1CC(F)(F)CN1C(=O)CNC1CC2CCC(C1)N2c1ncccn1 (stereo partly drawn),inactive,inactive,inactive,inactive,inactive,inactive,inactive,inactive,inactive,inactive,,,,,,,,,
CN(C)C=O,inactive,inactive,inactive,inactive,inactive,inactive,inactive,inactive,inactive,inactive,,,,,,,,,
O=C(O)Cc1cc(I)c(Oc2cc(I)c(O)c(I)c2)c(I)c1,,inactive,inactive,,,inactive,,,inactive,inactive,13.6 µM (active),57.7 µM (active),21.7 µM (active),45.7 µM (active),37.5 µM (active),,,,
C[C@@H]1C[C@H]2[C@@H]3CCC4=CC(=O)C=C[C@]4(C)[C@@]3(F)[C@@H](O)C[C@]2(C)[C@@]1(O)C(=O)COP(=O)(O)O,inactive,inactive,inactive,inactive,inactive,inactive,inactive,inactive,inactive,inactive,,,,,,,,,
Cc1cc(CCN2CCN(c3nsc4ccccc34)CC2)cc2c1NC(=O)CC2(C)C,,inactive,,inactive,,inactive,,,inactive,inactive,50 µM (active),75.9 µM (active),68.2 µM (active),,72.6 µM (active),,,,93 µM (active)

# Source: PubChem BioAssay (EPA / NIEHS)
